In the supplement of paper PMC6555819:

Legend:
Experiment in all cases: PBM binding z-score (relative to random genomic background probes); higher = stronger binding; sequences stand for … in GC…GCGATTGACAGCGTAGAATGAAGG
[1] = test system: PPARg:RXRa DBDmut IVT, anti-RXR (DBD mutation: RXRa K156A/R161A, NR concentration 270 nM, RXRa partner concentration 90 nM)
Method in brief: (§1)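 Binding buffer was PBS pH 7.4 with 2% milk, 0.02% Triton X-100, 1 mM DTT, 0.2 mg/mL BSA and 0.4 mg/ml salmon testes DNA. In it, ligand-free nuclear receptor dimers were incubated 1 h on custom Agilent 4×180K protein-binding microarrays carrying double-stranded probes. Antibodies against each partner (one per run) detected binding, and z-scores were calculated against random background probes after regression normalization of scanned fluorescence.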

[2] = test system: PPARg:RXRa IVT, anti-PPARg (NR concentration 270 nM, RXRa partner concentration 90 nM)
Method in brief: as §1

[3] = test system: PPARg DBDmut:RXRa IVT, anti-PPARg (DBD mutation: PPARg1 K132A/R137A, NR concentration 270 nM, RXRa partner concentration 90 nM)
Method in brief: as §1

[4] = test system: PPARg DBDmut IVT, anti-PPARg (DBD mutation: PPARg1 K132A/R137A, NR concentration 270 nM)
Method in brief: as §1

[5] = test system: PPARg homodimer (NR concentration 180 nM)
Method in brief: as §1

[6] = test system: PXR:RXRa (NR concentration 270 nM, RXRa partner concentration 90 nM)
Method in brief: as §1

[7] = test system: PXR homodimer (NR concentration 270 nM)
Method in brief: as §1

[8] = test system: RARa:RXR (NR concentration 270 nM, RXRa partner concentration 90 nM)
Method in brief: as §1

[9] = test system: RARa homodimer (NR concentration 270 nM)
Method in brief: as §1

[10] = test system: RARb:RXRa (NR concentration 270 nM, RXRa partner concentration 90 nM)
Method in brief: as §1

Sequence	PBM binding z-score [1]	PBM binding z-score [2]	PBM binding z-score [3]	PBM binding z-score [4]	PBM binding z-score [5]	PBM binding z-score [6]	PBM binding z-score [7]	PBM binding z-score [8]	PBM binding z-score [9]	PBM binding z-score [10]
ATCGAGAGGTCGTGAGGTGAGTATACAGAAAGGC	0.135	2.04	1.16	0.618	1.02	2.66	0.102	3.54	0.567	3.05
ACTAGTTCGTCAGCTGAGGTCACACACAATTCGG	0.735	2.22	0.493	1.22	2.47	5.11	2.76	4.66	1.82	3.52
TCTCGTAGATCAATAGAGGTTAAGAAAGTGCGCT	1.66	0.219	0.246	0.204	0.0307	3.08	0.105	1.6	0.0805	0.751
AGACTGAGGTTACCAAAGATCAGGGAAACGCTTG	0.451	1.01	-0.133	-0.273	0.133	1.42	-0.0396	1.82	-0.111	2.08
TCTCGGAGGACACGTAGGTCAGAGCTTTCCAGAG	1.13	0.761	-0.418	-1.11	0.0512	0.765	-0.00599	0.992	-0.463	2.54
AGAACGAGGGCAATGAGTTTATAGCACGGGTGGC	3.6	2.75	0.304	-0.00705	-0.116	4.31	12.1	0.403	-0.186	2.44
ACTTGCAGGCCAAGTTTGGGTCACTCAAACAAAG	2.37	1.92	0.338	0.0722	0.632	0.858	-0.0999	1.61	-0.63	2.05
ATACCAAGGTGATCGTGAGGTCGTGGATACTAAC	0.55	1.38	0.414	0.297	1.2	2.53	0.492	3.03	0.48	1.65
ATCGAAAGGACGACGAGGTGAGTATACACCGTTT	-0.481	0.315	0.774	0.683	-0.198	-0.109	-0.293	0.0451	0.198	1.1
TCATGTAGATCAGCAGGTTAAGAAAGCTGGCCAA	1.87	0.284	-0.501	-0.804	0.238	0.193	0.00655	0.125	-0.0627	0.286
CGTCAAAGTTCAAGGTAACCTAACAGAAAGCAGC	0.978	2.67	0.466	0.361	2.09	4.03	2.12	3.26	1.18	5.37
TCTTGTAGATCAGCAAGTTAAGAAAGCTGGCCAA	1.5	0.0775	0.0136	-0.449	-0.907	-0.095	-0.549	-0.2	-0.451	-0.472
CAAACTAGGTCACAGAGGTCATAGTCCGTGCGTA	8.64	9.13	4.61	1.67	6.77	6.52	12.2	7.31	3.54	5.27
TCTATTAGTTGAAGGGCAACCGCCGAGTCCGTTT	2.32	0.783	0.465	1.32	1.11	0.779	0.698	0.905	1.14	1.74
CCGAGTAGGTTATGGGGCTTTCAGGCAACGGTGA	3.12	2.84	-0.365	-0.667	0.638	-0.191	-0.0344	-0.019	0.153	0.525
GCAGACAGGTGAAACGCAGGTAAGTCAGGGTGGC	0.702	0.327	-0.327	-0.89	-0.504	-0.471	-0.705	0.101	-0.533	0.61
CCAGACAGGTGTGAAGGTAACTCAGCCTCGATTA	-0.0821	-0.409	-1.46	-0.767	0.376	-0.386	0.146	-0.273	0.322	-0.103
GCTTACGGGTCAAATGTTATAGCATGAATAGAAT	4.4	4.44	1.56	1.2	2.47	3.34	-0.148	4.24	0.995	3.88
TCAGATAGGTAAACAGGTGAAAGTCCGTAAGTTA	2.93	2.15	0.778	0.465	0.969	0.684	0.401	1.05	1.15	0.891
TTACCAAGGTGCAAGGTCGTTGATGCACGCCTTG	-0.0401	1.05	-0.472	-0.179	0.87	1.16	0.648	1.13	-0.653	1.22
ATCTCTAGGTAGAGATAGTTCAGTGAATGCAAAT	-0.289	0.0847	0.624	0.987	0.293	0.338	0.253	0.641	0.194	0.242
ACTATTAGTTGACTTTGGGCAACCGATACGACGC	-0.00927	0.141	1.83	1.67	0.55	0.0456	0.199	0.481	0.975	0.454
ACAGACAGATGAGTGAAGGTAACTCAGCTGGACG	-0.101	0.00181	0.781	0.138	0.692	-0.0478	0.186	0.101	0.524	-0.14
